hgDAF-12 ag: agonists of H. glycines DAF-12 nuclear receptor; HEK293 GAL4-hgDAF12 UAS-luciferase reporter, agonist luminescence; normalized to butyrate control; activation, % at 6.8 µM; actives 1.8% (n = 370,000); AID 687014;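 active = activation above a cutoff set at the mean of all screened compounds plus 3 SD, cut at about 10% in these data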;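 note: 0% = DMSO wells and 100% = sodium butyrate wells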
ssDAF-12 act: activators of S. stercoralis DAF-12 nuclear receptor | HEK293 ssDAF-12/GRIP1 lit1-tk-luc reporter, luminescence; % of 3 µM dafachronic acid response | activation, % at 6.8 µM | actives 1% (n = 370,000) | AID 652126;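 active = activation above the mean over all tested compounds plus 3 SD, cut at about 0.9% in these data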;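 note: 0% = DMSO-only wells and 100% = 3 µM delta7-dafachronic acid wells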
DAX1 inh-1: inhibitors of DAX1 repression of SF-1 activated StAR promoter. inhibition, % at 6.8 µM. actives 1.1% (n = 370,000). AID 652010. HEK293T StAR-luciferase reporter, SF-1/DAX-1 repression relief;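 active = inhibition above the mean over all tested compounds plus 3 SD, cut at about 3.6% in these data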;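 note: 0% = DAX-1 cells with DMSO and 100% = cells lacking DAX-1 with DMSO; higher inhibition means more luminescence from relief of DAX-1 repression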
DAX1 inh-2: NR0B1 (DAX1) inhibition. P51843. HEK293 Gal4-DAX1 luciferase reporter, luminescence. inhibition, % at 6.75 µM. actives 0.99% (n = 340,000);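 active = inhibition above the mean over all tested compounds plus 3 SD, cut at about 4.2% in these data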;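 note: 0% = DAX1-transfected cells with DMSO and 100% = empty-vector control cells with DMSO; inhibition shows as a rise in luminescence from relieved DAX1 repression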
Target sequence (P51843 207-470 limits assumed): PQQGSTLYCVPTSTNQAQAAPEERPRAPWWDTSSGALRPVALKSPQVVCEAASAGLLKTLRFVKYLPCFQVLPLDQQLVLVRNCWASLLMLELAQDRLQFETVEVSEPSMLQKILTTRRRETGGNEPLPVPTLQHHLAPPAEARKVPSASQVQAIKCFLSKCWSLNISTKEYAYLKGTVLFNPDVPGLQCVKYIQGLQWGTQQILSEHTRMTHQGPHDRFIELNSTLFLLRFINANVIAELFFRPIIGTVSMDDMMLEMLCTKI
hcDAF12 agonist: activates DAF-12 receptor from parasite H. contortus; actives 1.4% (n = 370,000); HEK293 hcDAF-12 lit1-tk-luc reporter, luminescence; 0% DMSO, 100% Δ7-dafachronic acid; activation, % at 6.8 µM;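 active = activation above the mean of all tested compounds plus 3 SD, cut at about 5.5% in these data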;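 note: 100% = response to 3 µM Δ7-dafachronic acid high control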
LXR ag: LXR-beta agonism as hcDAF-12 counter-screen | shares compounds with hcDAF12 agonist | HEK293 Gal4-LXR tk-luc reporter, luminescence, 24 h; normalized: DMSO 0%, positive control 100% | activation, % at 6.8 µM | 3,400 tested, under 10 active | AID 743027;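 active = mean percent activation of the reporter above a cutoff set as the average over tested compounds plus their standard deviation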
hcDAF12 ag: confirmation of H. contortus DAF-12 agonists; HEK293 hcDAF-12 lit1-tk-luc reporter, luminescence; % of Δ7-dafachronic acid response; actives 61% (n = 3,400); shares compounds with hcDAF12 agonist; activation, % at 6.8 µM;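 active = mean activation across triplicate tests above the threshold derived from the earlier primary screen, cut at about 5.5% in these data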;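 note: 0% = DMSO only wells and 100% = 3 µM Δ7-dafachronic acid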
* hit, by the source's call; nt = no result shown. Compounds with a hit are over-represented: about 4.1% of the library has one in this group of screens.

SMILES	hgDAF-12 ag	ssDAF-12 act	DAX1 inh-1	DAX1 inh-2	hcDAF12 agonist	LXR ag	hcDAF12 ag
Cc1cc(C)cc(N(CC(=O)NC2CCC(C)CC2)S(=O)(=O)c2cccs2)c1 (stereo not given)	6	-1	0	nt	0	nt	nt
CCCn1nnc(NC(=O)c2ccccc2Br)n1	2	-1	1	1	2	nt	nt
Cc1ccc(C2NC(=O)c3c(sc(C)c3C)N2)c(O)c1 (stereo not given)	9	1.0*	2	1	9.0*	0	8.4*
Oc1ccccc1-c1n[nH]c(-c2ccccc2O)n1	13*	1.4*	-1	2	7.1*	1	9.6*
C#CCNC(=O)C[C@H]1C[C@@]2(C(=O)OC)C(=C[C@H](COCc3ccccc3)O[C@@H]2C)N(Cc2ccc3c(c2)OCO3)C1=O	1	-1	-1	nt	3	nt	nt
O=C(N/N=C/c1ccc(OCC(=O)N2CCCCC2)cc1)c1ccccc1	5	-1	1	1	-1	nt	nt
COc1ccccc1Nc1ncc(-c2cccs2)s1	9	1.3*	2	3	11*	1	15*
COc1ccc(S[C@]2(C(=O)N3CCOCC3)CC(=O)N(c3ccsc3)[C@@H]2c2ccc(OC)cc2)cc1	0	-1	-1	nt	-1	nt	nt
CC(=O)NCCNc1nc2c(-c3cccc(C(F)(F)F)c3)nnn2c2ccccc12	-1	0	1	1	4	nt	nt
CC1CCC2(CCC(=O)N2CCCO)CC1 (stereo not given)	-2	-1	-1	nt	-2	nt	nt
COc1ccc(C(=O)Nc2nnc(-c3cccs3)s2)cc1	10	1.3*	2	1	6.8*	2	17*
CN[C@H]1C[C@H]2c3[nH]c4c(-c5ccccc5)cccc4c3CCN2C[C@H]1[C@H](C)O	-2	-1	-1	nt	-1	nt	nt
CC(=O)c1cc(-c2ccccc2)n(CC(=O)NCc2ccc(Cl)cc2)c1C	-6	-2	-1	nt	-3	nt	nt
O=C(OC12CCCN(C1)/C(=C/c1cccc(Cl)c1)C2)C1CCCCC1 (stereo not given)	0	-1	-1	nt	1	nt	nt
COc1ccccc1Cc1c(-c2cccc(Cl)c2)nc2ccc(Cl)cn12	3	0	1	nt	4	nt	nt
CCCCCNC(=O)C(c1ccncc1)n1c(=O)c(-c2cc3ccccc3[nH]2)nc2ccccc21 (stereo not given)	8	0.9*	4.3*	nt	9.2*	0	9.9*
CCOc1ccc(NC(=O)c2cc3ccccc3cc2OC)cc1	8	0	0	6.3*	7.0*	1	6.1*
O=C(O)c1ccc(-c2noc(-c3ccccc3F)n2)cc1	8	0	2	-3	6.8*	2	7.0*
C=CCN(CC#Cc1ccccc1)Cc1ccc2c(c1)OCO2	-1	-1	-1	nt	-1	nt	nt
c1ccc(CC(Nc2cccnc2)c2ccccc2)cc1 (stereo not given)	-2	-1	-1	nt	1	nt	nt
Nc1nc(-c2ccccc2)c(N=Nc2cccc3ccccc23)s1	0	0	-1	0	3	nt	nt
C=CCc1ccccc1OCC(O)CNC1CCCC1 (stereo not given)	-3	-1	0	0	7.2*	0	0
O=C(Cc1ccccc1Cl)NCCN1C(=O)C2C3C=CC(C3)C2C1=O (stereo not given)	-1	-1	0	nt	-2	nt	nt
COC(=O)[C@]12C[C@H](CC(=O)N3CCCC3)C(=O)N(Cc3ccccc3)C1=C[C@H](C1CCCC1)O[C@@H]2C	1	-1	-1	nt	-2	nt	nt
c1ccc(-c2nc3c(ccc4ccccc43)[nH]2)nc1	12*	1	1	1	8.9*	0	8.1*
SMILES	hgDAF-12 ag	ssDAF-12 act	DAX1 inh-1	DAX1 inh-2	hcDAF12 agonist	LXR ag	hcDAF12 ag
NNc1nc(-c2ccccc2)nc2sc3c(c12)CCCC3	3	1	2	3	7.8*	2	19*
O=C1C2C3c4ccccc4C(c4ccccc43)C2C(=O)N1c1nc(-c2ccccc2)cs1 (stereo not given)	2	-1	-1	-1	0	nt	nt
CC1=NN(c2ccccc2)C(=O)/C1=C/c1ccc[nH]1	9	1.1*	1	0	7.6*	0	8.8*
O=C(NCCc1ccccc1)c1ccc(S(=O)(=O)N2CCCCC2)cc1	0	-2	0	1	-2	nt	nt
Brc1ccc(C2Nc3cccc4cccc(c34)N2)s1	5	0	0	0	6.6*	0	4
C=CCN1C(=O)C(=O)N(Cc2nc3ccccc3s2)C1=O	6	1.2*	1	3	9.6*	1	9.7*
CCOC(=O)c1csc(NC(=O)C2CCCN(S(=O)(=O)c3cccs3)C2)n1 (stereo not given)	1	-2	-1	nt	-4	nt	nt
CCCCCCCCN1C(=O)[C@@H](CC(=O)N2CCCC2)C[C@@]2(C(=O)OC)C1=C[C@H](C(C)(C)C)O[C@@H]2C	-1	-1	-1	nt	1	nt	nt
Cc1cc(C(=O)OCc2nc3ccccc3s2)c(C)o1	7	-1	0	1	4	nt	nt
Cc1c(CC(=O)N[C@H](C(=O)O)C(C)C)c(=O)oc2cc3c(cc12)CCC(C)(C)O3	8	0	2	0	6.9*	1	6.6*
Nc1[nH]c2cc(C(F)(F)F)ccc2c1C(=O)N1CCN(CCc2ccccc2)CC1	0	1	0	nt	4	nt	nt
c1ccc2c(c1)ncc1cccn12	5	1.5*	0	0	6.7*	0	4
CCN1CCCC1CNC(=O)c1cc2cc(F)ccc2[nH]1 (stereo not given)	4	1.2*	1	3	11*	0	5.9*
COc1ccc(NCC(=O)N/N=C/C=C\c2ccccc2)cc1	6	-1	1	-1	7.6*	0	0
Nc1ccc2nc(-c3ccc(Cl)cc3)[nH]c2c1	4	0	2	2	7.0*	1	4
CCc1c(C)nc(SCC(=O)c2cccs2)c(C#N)c1C	6	1	2	2	8.2*	1	8.7*
O=C(CSCC(=O)Nc1nc(-c2ccc3c(c2)OCO3)cs1)Nc1nccs1	9	-1	1	-1	8.4*	0	-1
COc1ccc2oc(=O)c(/C(C)=N/Nc3nc(-c4cc(C)ccc4C)cs3)cc2c1	-1	-1	-1	0	6.7*	0	0
N/C(=N\O)c1ccccc1-n1cccc1	1	-2	0	-1	-1	nt	nt
O=C(Nc1cccc(C(F)(F)F)c1)O[C@@H]1CC[C@@]23CCCN2C(=O)CCC[C@H]3C1	1	-2	nt	nt	-2	nt	nt
